Screening data as filed in PubChem.
JMJD2A Tudor inh: inhibitors of human JMJD2A Tudor domain | O75164 | AlphaScreen JMJD2A-Tudor / H3K4me3 peptide binding | Potency, µM (highest dose often 114 µM), for inactives: top-dose activity change, negative = inhibition, actives largely listed as inhibitors | hit rate 4.4% among 390,000 | AID 504339; further: potency means the concentration at half of the fitted maximal effect; on the % scale 0 is the no-effect control and ±100 the full control effect; nearly all actives have a fitted effect of over 50% in size
L3MBTL1 inh: inhibitors of human L3MBTL1. Potency, µM (highest dose often 57.1 µM), for inactives: at the top dose activity, negative = inhibition, usual class: inhibitors. AID 485360. hit rate 0.66% among 230,000. AlphaScreen L3MBTL1–H3K9me1 peptide binding; further: potency means the concentration at half of the fitted maximal effect; on the % scale 0 is the no-effect control and ±100 the full control effect; nearly all actives have a fitted effect of over 60% in size
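L3MBTL1 50 nM + b-AHA-H3(1-15)K9me1 75 nM, 30 min RT; compound added, 30 min RT; streptavidin donor/Ni-chelate acceptor beads 10 ug/mL each final, 30 min RT dark; AlphaScreen read.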
BAZ2B inh: BAZ2B (human) inhibition. Q9UIF8. AlphaScreen BAZ2B-H3K14Ac peptide displacement. Potency, µM (top dose mostly 114 µM), for the others: top-dose activity change, negative = inhibition, hits mostly inhibitors. hit rate 4.4% among 360,000. AID 504333; further: potency means the concentration at half of the fitted maximal effect; on the % scale 0 is the no-effect control and ±100 the full control effect; nearly all actives have a fitted effect of over 60% in size
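BAZ2B 50 nM plus b-H3(5-23)K14Ac 50 nM, PBS pH 7.4/0.01% Tween-20, 30 min RT; compound added (max 110 uM), 30 min RT; streptavidin donor/Ni-chelate acceptor beads 10 ug/mL final, 20 min dark; AlphaScreen read.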
G9a inh: blocks human histone lysine methyltransferase G9a; Q96KQ7; G9a H3K9 monomethylation, AlphaScreen, 2 h; Potency, µM (doses to about 102 µM), without a hit: top-dose activity, negative = inhibition, most hits filed as inhibitors; hit rate 8.8% among 350,000; AID 504332; further: potency means the concentration at half of the fitted maximal effect; on the % scale 0 is the no-effect control and ±100 the full control effect; nearly all actives have a fitted effect of over 75% in size
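Enzyme 20 nM + cpd, 15 min RT; add b-H3K9 pep 500 nM / SAM 20 uM; 2 h RT; anti-H3K9me1 Ab 0.5 ug/mL + SA donor / anti-rabbit acceptor beads 20 ug/mL each, 10 min; AlphaScreen read.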
HP1b chromo inh: blocks HP1-beta chromodomain binding to methylated histone tails. P83916. AlphaScreen HP1-beta / biotin-H3K9me3 peptide binding. Potency, µM (series often up to 114 µM), inactives show at the top dose activity change, negative = inhibition, hits mostly inhibitors. hit rate 0.56% among 390,000. AID 540317; further: potency means the concentration at half of the fitted maximal effect; nearly all actives have a fitted effect of over 70% in size
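AlphaScreen: HP1-beta (50 nM) preformed 30 min with biotin-H3(1-18)K9me3 peptide (50 nM) in PBS pH 7.4, 0.01% Tween-20. Compound added for 30 min at RT, then streptavidin donor/nickel chelate acceptor beads (10 ug/mL) for 30 min.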
PI5P4Ka inh: inhibitors of human PI5P4K alpha | AID 652105 | PI5P4Kalpha enzyme, ADP-Glo luminescence, 60 min; active compounds read low | max response, % | P48426 | hit rate 1.2% among 330,000; active means max response of -50% or lower; inconclusive means between -30% and -50%; inactive means -30% or higher; further: value at the top dose of about 77 µM; on the % scale 0 is the no-effect control and ±100 the full control effect
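Luminescence from ADP-Glo served as readout of PI5P4Kalpha activity in a qHTS format. Reaction: enzyme, substrate, compound, ATP at 5 microM final, 60 min at RT.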
* = called active by the depositor; ? = inconclusive; · = not tested or not shown; ! = not active in a repeat; [ ] = remark or other dose. Sampled rows, rich in hits. Any-hit rate of the full collection: about 11%. Unless noted, the call rests on the fitted dose curve; in most records, active means well fitted inhibition curve with a large enough effect; inconclusive means small, poorly fitted or top-dose-only effect; inactive means no such curve, though single readings can be large or run the other way.

SMILES | JMJD2A Tudor inh | L3MBTL1 inh | BAZ2B inh | G9a inh | HP1b chromo inh | PI5P4Ka inh
COc1ccc2c(c1)c(-c1csc(N)n1)c(C)n2C | -55% | -3%[2.29 µM] | 79µM* | 7%[0.501 µM] | -13% | 4
C#CCOCCOCCOCCNc1nc(N2CCN(C(=O)Cn3cc(CCCN=C(N)N)nn3)CC2)nc(N2CCN(C(=O)Cn3cc(CC(C)O)nn3)CC2)n1 (stereo unspecified) | -2% | · | · | · | 41% | -3
O=C(COc1ccccc1)NCC(c1ccco1)N1CCN(c2ccccc2)CC1 (stereo unspecified) | ? | -8% | -37% | 45µM* | -9% | 0
Cc1cc(/C=C2/NC(=O)NC2=O)c(C)n1-c1ccccn1 | -28%[57.1 µM] | -6% | -11% | 7%[59 µM] | ? | 6
Fc1ccc(NC(=S)N2CCn3cccc3C2c2cccnc2)cc1 (stereo unspecified) | -11% | -10% | ? | ? | 15% | -2
COCCSc1nnc(NC(=O)c2cc(C(=O)OC)cc([N+](=O)[O-])c2)s1 | -16% | -1% | -37% | 50µM* | 20% | -25
CCCCSCCCNC(=S)Nc1ccccc1C | ? | · | ? | -1%[59 µM] | 0% | 0
CNC(=S)N1N=C(c2ccc(C)cc2)CC1c1cc(OC)ccc1OC (stereo unspecified) | ? | ? | ? | · | 9% | 0
CC1=C(C(=O)Nc2ccccc2)C(c2ccccn2)n2nc(SCc3ccccc3)nc2N1 (stereo unspecified) | -17% | · | -6% | ? | 27% | ·
COc1ccc(Nc2ccnc(Nc3ccc(OC)cc3)n2)cc1 | ? | -18% | 45µM* | ? | ? | -1
O=C(N/N=C/c1cc(Br)ccc1O)C(c1ccncc1)N1CCOCC1 (stereo unspecified) | 79µM* | ? | 50µM* | 14% | 16% | -4
Cc1cccc(N2CCN(C3(c4ccccc4)C(=O)c4ccccc4C3=O)CC2)c1C | ? | · | -17%[57.1 µM] | ? | -16% | ·
Cc1cccc(NC2(C(=O)O)CCCC2)c1 | 35µM* | · | · | · | -17% | -22
COc1ccc(N2CCN(C(CNC(=O)OCc3ccccc3)c3ccco3)CC2)cc1 (stereo unspecified) | 40µM* | -21% | 40µM* | 25µM* | ? | -5
COc1ccc(-c2c(C#Cc3ccsc3)c3ccccc3n2C)cc1 | -14% | -7% | ? | 32µM* | 38% | -11
COc1cc(SC)ccc1C(=O)N(CC(=O)Nc1ccccc1Br)Cc1ccco1 | -27% | 0% | -35% | 40µM* | 3% | -4
Cc1ccc2[nH]c(=O)c(C(c3nnnn3CCc3ccccc3)N3CCOCC3)cc2c1 (stereo unspecified) | 1% | -4% | 13% | 7.9µM* | 30% | 1
CC(=O)N(C)C[C@H]1Oc2ncc(Br)cc2C(=O)N([C@H](C)CO)C[C@@H]1C | · | · | · | · | · | 1
Cc1cc(C(=O)OCC(=O)Nc2ccc(F)c(F)c2F)c(C)o1 | 20µM* | 4% | 2% | 17% | -11% | -8
COCC(=O)N1CCC2(CC1)CCN(c1cccc(-c3ccccc3)c1)CC2 | · | · | · | -5%[12.7 µM] | · | ·
COCC(=O)N1CCC[C@@]2(CCN(Cc3cc(C(F)(F)F)cc(C(F)(F)F)c3)C2)C1 | · | · | · | 41%[12.7 µM] | · | ·
Cc1cc(C)c(NC(=O)Cn2nc3c(cc2=O)CCCC3)c(C)c1 | -1% | · | 0% | -1%[59 µM] | 29%[57 µM] | ·
CCOCCCNC(=O)/C(C#N)=C/c1ccc(Cl)c([N+](=O)[O-])c1 | -2% | 15% | -22% | ? | ? | -3
Cc1ccc(Cl)cc1NC(=O)C[n+]1ccc(Cc2ccc([N+](=O)[O-])cc2)cc1 | ? | · | -4% | 25µM* | 21% | 0
Clc1nc(NCc2cccs2)c2[nH]cnc2n1 | -24% | · | · | · | 29% | ·
SMILES | JMJD2A Tudor inh | L3MBTL1 inh | BAZ2B inh | G9a inh | HP1b chromo inh | PI5P4Ka inh
Cc1ccc(N2CC(C(=O)Nc3nnc(SCC(=O)NCC4CCCO4)s3)CC2=O)cc1C (stereo unspecified) | -3% | · | -7% | 40µM* | 39% | ?
C=C1Nc2ccccc2C(=O)N1c1ccc(C(=O)N2CCN(C(=O)c3ccco3)CC2)cc1 | 0% | · | · | · | 40% | ·
COc1cc(NC(=O)C2CCN(S(=O)(=O)c3c(C)noc3/C=C/c3cccs3)CC2)cc(OC)c1 | -16% | · | · | -8%[59 µM] | 12% | ·
Cc1ccccc1-n1nc2c(c1NC(=O)c1ccc(Br)o1)CSC2 | ? | -16% | -37% | 45µM* | -5% | ?
CCOC(=O)c1ccc(Cl)c(NC(=O)c2ccc(-c3ccccc3)cc2)c1 | -1% | -2% | -20% | 77%[12.7 µM] | 16% | ·
CCCC(c1nnnn1C(C)(C)CC)N1CCN(C(=O)c2ccco2)CC1 (stereo unspecified) | -28% | · | -8% | 89µM* | 6% | -2
CCc1nnc(NC(=O)CSc2nc3c([nH]c4ccccc43)c(=O)n2-c2ccc(F)cc2)s1 | 5% | · | 1% | 27%[59 µM] | 10%[57 µM] | ·
CCc1ccc(NC(=O)CCn2cnc3ccccc3c2=O)cc1 | 79µM* | · | -28% | -30%[59 µM] | -9%[57 µM] | ·
COC(=O)/C=C1/SC(=NC(=O)c2ccc(OC)cc2)NC1=O | -7% | · | ? | 4%[0.0925 µM] | 31% | -7
c1cnc(N2CCN(Cc3c[nH]c4ccccc34)CC2)nc1 | -22% | -7% | -8% | ? | 6% | 11
Nc1nc(Nc2ccccc2)nc2ccccc12 | -6%[57.1 µM] | 3% | -32% | ? | 29% | -22
Nc1nc(N)c(N=Nc2ccc(SCC(=O)O)cc2)c(=O)[nH]1 | -25% | 0% | ? | ? | 1% | -64*
O=C(Nc1nnc(SCC(=O)N2CCCC2)s1)C1CC(=O)N(c2ccccc2)C1 (stereo unspecified) | -4% | · | -16% | ? | 52% | -11
COc1ccc(C(CCN2CCCC2)c2c(OC)cc(OC)c3c(-c4ccccc4)cc(=O)oc23)cc1 (stereo unspecified) | ? | · | -25% | 20%[12.7 µM] | -10% | 0
Cc1cc(C)c(OCC(=O)Nc2ccccc2N2CCCCC2)c(C)c1 | 9% | 40% | 23% | -32% | 62% | 16
CCOC(=O)CNC(=O)CSc1cn(CC(=O)N2CCCCCC2)c2ccccc12 | -16% | · | -20% | -9%[59 µM] | 18% | ·
O=C(Nc1ccc(F)cc1)C1CCN(c2nc3ccccc3nc2C(F)(F)F)CC1 | -4% | · | 2% | 1%[59 µM] | 24% | ·
O=C(CCNNC(=O)c1ccncc1)NCc1ccccc1 | 3% | 2% | 5% | 10µM*! | 42% | 1
Cc1ccc(C)c(NC(=S)NCCSc2ccc(Cl)cc2)c1 | -13% | -13% | ? | 2%[59 µM] | 30% | 18
CCN1C(=O)C(Cc2nc3ccccc3c(=O)n2-c2ccccc2)c2cc(Br)ccc21 (stereo unspecified) | ? | · | ? | ? | 8% | ·
COc1cc(OC)c2c(-c3ccccc3)cc(=O)oc2c1C(CCN1CCN(c2ccccc2)CC1)c1ccc(N(C)C)cc1 (stereo unspecified) | 4.5µM* | · | 4.5µM* | ? | ? | -4
